Test results as given in PubChem BioAssay AID2098 (Broad Institute, 2009).
Hit rate of the full screen: of about 300,000 compounds, about 2,300 (0.77%) were called active.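 Rule for the calls: active = more than half of replicate wells show activity change below -50%, luminescence cut by over half; inconclusive = some wells, but at most half, below -50%; inactive = no replicate well below -50%.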 Many of the other results were omitted from the sample, so actives are more common in it than they were.

Assay: blocking HSF1-driven luciferase expression – cell-based, NIH3T3, luminescence, primary screen (AID 2098);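 note: luciferase reports HSF-1 transcriptional activity via heat shock element; 0% = median of DMSO wells and -100% = zero luminescence signal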
Details: NIH3T3-HGL HSE-luciferase, MG132-induced, luminescence 8 h; stronger effect = lower value; screened at 7.5 µM (by protocol)

Row | Structure (SMILES) | activity change, negative = inhibition
1 | Cc1cc(C)c(-c2csc(NC(=O)CCCc3nc4ccccc4c(=O)[nH]3)n2)c(C)c1 | -1.35% (inactive)
2 | Cc1cccc(C(=O)Nc2nnc(S(=O)(=O)N3CCCCCC3)s2)c1 | -1.91% (inactive)
3 | COc1ccc(C2=NN(c3nc4ccccc4s3)C(=O)C2)cc1 | 1.26% (inactive)
4 | CC1CC(C)(C)CC2(C1)NC(=O)N(CC(=O)Nc1nccs1)C2=O (stereo unspecified) | 0.525% (inactive)
5 | CCOc1cc(NS(=O)(=O)c2ccc(OC)cc2)c(OCC)cc1NC(C)=O | -13.5% (inactive)
6 | CCOC(=O)/C(=C\c1ccc([N+](=O)[O-])cc1)C(=O)c1cc(C(C)=O)c(Nc2ccccc2)s1 | -93.6% (active)
7 | COC(=O)[C@@]12CCCN1[C@H](c1ccc(-c3ccc(F)cc3)c(OC)c1)[C@H]1C(=O)N(C)C(=O)[C@H]12 | 20.6% (inactive)
8 | COC(=O)c1cc(S(=O)(=O)Nc2ccc(C)c(F)c2)c[nH]1 | 5.93% (inactive)
9 | COc1cccc(CNc2nc(C(F)(F)F)nc3ccccc23)c1 | 0.989% (inactive)
10 | COCCCNC(=S)N1CCCC(c2nc3cc(C)c(C)cc3[nH]2)C1 (stereo unspecified) | 5.14% (inactive)
11 | COCCN1C=C2C(=O)C(C)(OC(=O)C3CCCC3)C(=O)C=C2C=C1c1ccsc1 (stereo unspecified) | 0.381% (inactive)
12 | Cc1cc(C(=O)OC(C)C(=O)NC2CCCCC2C)c(C)o1 (stereo unspecified) | 3.94% (inactive)
13 | O=C(Cn1c(=O)n(Cc2ccco2)c(=O)c2ccccc21)NCC1CCCO1 (stereo unspecified) | 0.503% (inactive)
14 | Cn1c(-c2sccc2OCc2cccc(C(F)(F)F)c2)n[nH]c1=S | -82.6% (active)
15 | CC(C)CN(C(=O)c1ccc2c(c1)OCO2)C1CCS(=O)(=O)C1 (stereo unspecified) | 1.63% (inactive)
16 | CC(=O)Nc1ccc(NC(=O)C(C)OC(=O)C2CC(=O)N(CCc3ccccc3)C2)cc1 (stereo unspecified) | -2.7% (inactive)
17 | CC1COc2ccccc2N1C(=O)c1ccc(F)cc1 (stereo unspecified) | -77.4% (active)
18 | Cc1cccc(CS(=O)(=O)c2ncc(Cl)c(C(=O)Nc3ccc(F)cc3)n2)c1 | 13.2% (inactive)
19 | O=C(NCC1(N2CCCCC2)CCCCC1)c1ccc(NS(=O)(=O)c2ccc(F)cc2)cc1 | -3.19% (inactive)
20 | Cc1cccc(C(=O)NC(=S)N2CCN(c3ccc([N+](=O)[O-])cc3)CC2)c1 | -62.5% (active)
21 | CS(=O)(=O)c1ccc(Cl)c(NC(=O)COC(=O)c2ncc(Cl)c(Cl)c2Cl)c1 | 0.97% (inactive)
22 | O=C1[C@H]2[C@@H](c3ccc(Cl)cc3)N3C(=O)N(c4cccc(F)c4)C(=O)[C@@]3(Cc3ccccc3)[C@H]2C(=O)N1C1CCCCC1 | 8.08% (inactive)
23 | CCCOc1ccc(C(=O)CCC(=O)OC(C)C(=O)Nc2ccc(NC(C)=O)cc2)cc1 (stereo unspecified) | 11.7% (inactive)

Row | Structure (SMILES) | activity change, negative = inhibition
24 | Cc1ccc(CSCC(=O)N(C)CC(=O)Nc2ccc(C)cc2)cc1 | -72.3% (active)
25 | Cc1ccc(S(=O)(=O)NCCC(=O)OCC(=O)N(C)c2ccccc2)cc1 | 7.6% (inactive)
26 | Cc1ccn2c(=O)c(NC(=O)c3cccc4ccccc34)c(C)nc2c1 | -1.23% (inactive)
27 | CC(=NCc1ccco1)c1c(C(F)(F)F)[nH]n(-c2nc3ccccc3s2)c1=O | -32.4% (inactive)
28 | O=C(Nc1ccccc1)/C(=C/c1ccc([N+](=O)[O-])cc1)NC(=O)c1ccccc1 | -11.2% (inactive)
29 | Brc1ccc(C2=CC(c3ccco3)n3ncnc3N2)cc1 (stereo unspecified) | -56.9% (active)
30 | CC(CN1CCC(n2nccc2NC(=O)C2CCCC2)CC1)c1ccccc1 (stereo unspecified) | -6.86% (inactive)
31 | Cc1ccc(NC(=O)CC(=O)Nc2ccc(C)cc2)cc1 | 11.5% (inactive)
32 | Cc1ccc(OCC(=O)c2cc(C)n(Cc3ccco3)c2C)c([N+](=O)[O-])n1 | -39.8% (inactive)
33 | O=C1/C(=C\c2ccc(O)cc2)CCC1CNc1ccc(Cl)cc1 (stereo unspecified) | -5.88% (inactive)
34 | O=C(COC(=O)c1cccs1)Nc1ccccc1Cl | 4.76% (inactive)
35 | O=C(Nc1ccccc1Cl)Nn1cnnc1 | -3.45% (inactive)
36 | O=[N+]([O-])c1ccc(O)c(/C=N/Nc2ccccc2[N+](=O)[O-])c1 | 2.12% (inactive)
37 | COC(=O)c1nc(NC(=O)c2ccc(C(C)(C)C)cc2)n[nH]1 | -75.2% (active)
38 | Cc1cc2oc3ccc(NCCC4CCCN4C)cc3c(=O)c2cc1C (stereo unspecified) | 6.14% (inactive)
39 | Cc1ccc(OCC(=O)Oc2ccccc2[N+](=O)[O-])cc1 | -1.37% (inactive)
40 | CCCCn1c(N)c(N(CC(C)C)C(=O)c2cccc(S(=O)(=O)N3CCN(C(C)=O)CC3)c2)c(=O)[nH]c1=O | 0.146% (inactive)
41 | CCOc1cc(/C=N/NC(=O)c2cccc(S(=O)(=O)N3CCOCC3)c2)ccc1OCC(=O)N(C)C | -64.3% (active)
42 | O=c1c2ccccc2nc2n1C1(CCCCC1)Cc1ccccc1-2 | 15.3% (inactive)
43 | COc1ccc(CNC(=O)COC(=O)CCS(=O)(=O)c2ccc(C)cc2)cc1OC | -1.13% (inactive)
44 | COc1ccc(/C=C2/S/C(=N/N=C3\CC4CCC3(C)C4(C)C)NC2=O)cc1 (stereo unspecified) | -80.6% (active)
45 | Cc1cc(C(=O)COC(=O)CNC(=O)c2ccc(F)cc2)c(C)n1Cc1ccco1 | -53.9% (active)
46 | Cn1cccc1C(=O)NNC(=O)COc1ccc(Br)cc1 | -3.17% (inactive)

Row | Structure (SMILES) | activity change, negative = inhibition
47 | Cc1nc(C)c(-c2nnc(-c3cccc(S(=O)(=O)N(C)C)c3)o2)cc1C(=O)NN | -63.1% (active)
48 | CCCCn1c(N)c(N(CC(C)C)C(=O)c2ccc(-n3c(C)ccc3C)cc2)c(=O)[nH]c1=O | -2.25% (inactive)
49 | Cc1c(NC(=O)CN(C)CC(=O)Nc2ccc(F)c(F)c2F)c(=O)n(-c2ccccc2)n1C | 1.95% (inactive)
50 | O=C(CN1CCOCC1)Nc1cccc([N+](=O)[O-])c1 | 6.69% (inactive)
51 | Cc1ccc(S(=O)(=O)N(C)c2ccc(OCC(=O)OCc3ccc(C#N)cc3)cc2)cc1 | -4.36% (inactive)
52 | COc1cc(C(=O)N(C)Cc2cccc(OC)c2OC)ccc1OCC(=O)Nc1cccc(C(F)(F)F)c1 | -3.36% (inactive)
53 | CC[C@H]1CN2CCc3cc(OC)c(OC)cc3[C@@H]2C[C@@H]1C[C@H]1NCCc2cc(OC)c(OC)cc21 | -74.7% (active)
54 | CC(C)n1cnc2c(Nc3cccc(Cl)c3)nc(N(CCO)CCCO)nc21 | -11.1% (inactive)
55 | O=C(O)CCn1c(O)c(C=C2N=c3ccccc3=N2)sc1=S | -52.2% (active)
56 | O=C(NC(=S)Nc1ccccc1N1CCCCC1)c1ccc(F)cc1 | -7.72% (inactive)
57 | COc1cc(OC)cc(-c2nnc(SCC(=O)Nc3ccc(C(=O)O)cc3)s2)c1 | -5.1% (inactive)
58 | O=C(O)/C=C\C(=O)Nc1ccc(OCc2ccccc2)cc1 | -65.7% (active)
59 | O=C(O)c1cc(Cl)c(Cl)cc1C(=O)Nc1cccc2ncccc12 | 15.1% (inactive)
60 | Cc1ccc(S(=O)(=O)N2CCOCC2)cc1C(=O)Nc1ccccc1N1CCCC1 | 3.38% (inactive)
61 | C=CCN1C=C2C(=O)C(C)(OC(=O)CCc3ccccc3)C(=O)C=C2C=C1c1ccc(C#N)cc1 (stereo unspecified) | -1.82% (inactive)
62 | Cc1ccc(S(=O)(=O)CCC(=O)OCC(=O)N(C)C2CCS(=O)(=O)C2)cc1 (stereo unspecified) | -3.16% (inactive)
63 | CC(=O)Nc1cccc(C(=O)OCC(=O)c2ccc3c(c2)OCO3)c1 | -8.13% (inactive)
64 | O=C(NCCS(=O)(=O)NCc1ccc(F)cc1)c1ccccc1 | 0.252% (inactive)
65 | CCOc1ccc2nc(NC(=O)c3cc([N+](=O)[O-])ccc3N3CCOCC3)sc2c1 | -61.5% (active)
66 | CC(Oc1ccc(F)cc1)C(=O)Nc1ccccc1C(=O)NC1CC1 (stereo unspecified) | 5.48% (inactive)
67 | COc1ccc(/C=C2\SC(=N)N(c3ccc(F)cc3)C2=O)cc1 | -0.809% (inactive)
68 | COc1ccc(C2=NOC(Cn3nc(C(=O)NCc4ccc5c(c4)OCO5)cc3-c3ccccc3)C2)cc1 (stereo unspecified) | 2.18% (inactive)
69 | OCCCNc1nccc(-c2cc(Nc3cccc(Cl)c3)ncn2)n1 | -63.5% (active)

Row | Structure (SMILES) | activity change, negative = inhibition
70 | COC(=O)CCCC1=CC2=CC(=O)C(C)(OC(=O)c3cccs3)C(=O)C2=CN1CC1CC1 (stereo unspecified) | -2.87% (inactive)
71 | O=C(Nc1nnc(S(=O)(=O)N2CCOCC2)s1)c1cccc(Br)c1 | 4.12% (inactive)
72 | CC(Oc1ccc(F)cc1)C(=O)Nc1cc(S(=O)(=O)N2CCOCC2)ccc1N1CCN(C)CC1 (stereo unspecified) | -4.5% (inactive)
73 | COc1ccc(/C=N/NC(=O)c2ccc3c(c2)OCCO3)c(OC)c1 | -61% (active)
74 | Nc1cccnc1Sc1ccccc1 | -0.323% (inactive)
75 | CN(C)S(=O)(=O)c1ccc(N2CCCC2)c(C(=O)Nc2ccc(Br)cc2F)c1 | 0.082% (inactive)
76 | O=C(COC(=O)CCOc1ccccc1)Nc1cc(S(=O)(=O)N2CCCCC2)ccc1Cl | 5.19% (inactive)
77 | O=C(COc1cccc2c1CCNC2=O)NC1CCCCC1 | -0.75% (inactive)
78 | COc1ccc2oc(C(=O)OCC(=O)N(CC(C)C)c3c(N)n(Cc4ccccc4)c(=O)[nH]c3=O)c(C)c2c1 | 1.6% (inactive)
79 | O=C(NCc1cccs1)C1CCN(S(=O)(=O)c2ccc(Cl)cc2)CC1 | 4.22% (inactive)
80 | CCC(=O)N(Cc1cc2cc(OC)ccc2[nH]c1=O)c1ccccc1C | -6.72% (inactive)
81 | O=C(Cn1c(N2CCN(C/C=C/c3ccccc3)CC2)nc2ccccc21)c1ccccc1 | -0.086% (inactive)
82 | Cc1cc(C(=O)CCC(=O)NNC(=O)c2ccccc2O)c(C)s1 | 1.38% (inactive)
83 | CCOc1cc(C(=O)Nc2ncccn2)cc(OCC)c1OCC | -4.41% (inactive)
84 | CN(Cc1ccccc1F)C(=O)C(Cc1ccccc1)NC(=O)c1ccccc1 (stereo unspecified) | 1.87% (inactive)
85 | COc1ccc(NC(=O)c2cc(-c3ccc(C)cc3)on2)cc1 | -1.83% (inactive)
86 | CCOC(=O)c1cc(NC(=O)c2cccnc2)ccn1 | -72.9% (active)
87 | Cc1ccc(C(=O)N/N=C/c2cccc3ccccc23)cn1 | 2.62% (inactive)
88 | CCCCn1c(N)c(N(CC(C)C)C(=O)c2cccc(S(=O)(=O)N3CC(C)OC(C)C3)c2)c(=O)[nH]c1=O (stereo unspecified) | -2.84% (inactive)
89 | CC(=O)Nc1cccc(C(=O)OCC(=O)NCc2cc(C)c(O)c(C)c2)c1 | 9.36% (inactive)
90 | CCOc1ccc(C(=O)Nc2ccncc2)cc1 | 4.46% (inactive)
91 | COc1cc(OC)c(C(=O)OCC(=O)N2CC(=O)Nc3ccccc32)cc1OC | 11.6% (inactive)
